Bioassay records as filed in PubChem.
An excerpt weighted towards active compounds, which were near 3.3% of everything screened.
TSHR agonist = qHTS Assay for Agonists of the Thyroid Stimulating Hormone Receptor; Thyrotropin receptor (Homo sapiens), P16473; HEK293-CNG-TSHR cells (CNG channel as cAMP sensor), membrane potential dye, cAMP; Potency, µM (highest dose often 57.1 µM), without a hit: top-dose activation, actives largely listed as activators; hit rate 0.48% among 73,000; AID 926, 2007; active = well fitted activation curve with a large enough effect in the main read-out, with a control signal flat, not every such curve was filed as active; inconclusive = small, poorly fitted or top-dose-only effect, or a change in a side signal; inactive = no such curve, though single readings can be large or run the other way; % of control where 0% means no effect;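 note: the control signal comes from parental cells without the receptor; potency is the fitted concentration of half-maximal effect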
Target sequence (P16473 whole entry, looked up): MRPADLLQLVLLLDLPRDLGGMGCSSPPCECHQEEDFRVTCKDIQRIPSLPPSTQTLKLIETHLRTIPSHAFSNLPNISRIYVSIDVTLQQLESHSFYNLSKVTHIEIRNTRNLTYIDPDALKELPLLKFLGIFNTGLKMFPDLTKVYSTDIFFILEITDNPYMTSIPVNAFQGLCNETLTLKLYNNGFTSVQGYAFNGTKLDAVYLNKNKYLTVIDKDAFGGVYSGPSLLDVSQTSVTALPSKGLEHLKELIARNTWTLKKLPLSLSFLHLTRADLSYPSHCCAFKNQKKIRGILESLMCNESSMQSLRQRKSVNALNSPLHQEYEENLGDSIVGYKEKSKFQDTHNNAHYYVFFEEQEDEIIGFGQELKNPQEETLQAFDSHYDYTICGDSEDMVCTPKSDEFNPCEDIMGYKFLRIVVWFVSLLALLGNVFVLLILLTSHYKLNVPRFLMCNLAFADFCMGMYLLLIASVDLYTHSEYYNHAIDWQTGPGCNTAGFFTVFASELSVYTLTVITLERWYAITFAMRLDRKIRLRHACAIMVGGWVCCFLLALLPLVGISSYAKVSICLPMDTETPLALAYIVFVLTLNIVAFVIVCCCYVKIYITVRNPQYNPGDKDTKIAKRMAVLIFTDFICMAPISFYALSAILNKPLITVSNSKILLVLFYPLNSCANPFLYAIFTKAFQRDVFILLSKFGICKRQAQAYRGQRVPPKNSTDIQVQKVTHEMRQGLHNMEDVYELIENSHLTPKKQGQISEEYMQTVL
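HEK 293 cells stably expressing TSHR and a cAMP-gated CNG channel; parental CNG-only cells as counterscreen. Cells preloaded 60 min with membrane potential dye plus 100 uM RO 20-1724, then compound 30 min; fluorescence read at 590 nm.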
BRCT PPI green = qHTS Assay for Inhibitors of BRCT-Phosphoprotein Interaction (Green Fluorophore); Breast cancer type 1 susceptibility protein (Homo sapiens), P38398; BRCA1 BRCT-phosphopeptide binding, green fluorescence polarization; Potency, µM (highest dose often 76.9 µM), for inactives: at the top dose activity change, negative = inhibition, usual class: inhibitors; hit rate 0.05% among 75,000;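 note: potency is the fitted concentration of half-maximal effect; plate controls were peptide without protein for full effect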
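Compounds were incubated for 12 min at room temperature with a complex of 100 nM fluorescein-tagged pBACH1 decapeptide and 250 nM His-tagged BRCT protein. Buffer was phosphate pH 7.3 with EDTA, DTT and Tween 20. Disruption of binding lowers the polarization signal.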
BRCT inh red = qHTS Assay for Inhibitors of BRCT-Phosphoprotein Interaction (Red Fluorophore); Breast cancer type 1 susceptibility protein (Homo sapiens), P38398; BRCT-phosphopeptide binding, red fluorescence polarization; Potency, µM (titrated, usually from 76.9 µM), for the others: at the top dose activity change, negative = inhibition, usual class: inhibitors; hit rate 0.03% among 75,000; AID 892, 2007; note: % is set by controls: 0 for no effect and ±100 for the full control effect
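Rhodamine-labelled pBACH1 10-mer (100 nM) bound to BRCT domain (100 nM) at pH 7.3; compounds incubated 12 min room temperature, polarization read. Free peptide defines full inhibition; unlabelled decapeptide titrated as control.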
Hsp90 Hop PPI = qHTS Assay for Disrupters of an Hsp90 Co-Chaperone Interaction. Hsp90 C-terminal peptide / TPR2A (Hop) interaction, human. Potency, µM (titrated, usually from 57 µM), for the others: at the highest dose activity change, negative = inhibition. AlphaScreen TPR2A-His6 binding biotin-Hsp90 C-terminal peptide. hit rate 0.44% among 71,000; active = well fitted curve in either direction with a large enough effect; inconclusive = small, poorly fitted or top-dose-only effect, or another doubt; note: potency is the fitted concentration of half-maximal effect; % is set by controls: 0 for no effect and ±100 for the full control effect
TsaE inh = qHTS Assay for Inhibitors of YjeE; tRNA threonylcarbamoyladenosine biosynthesis protein TsaE (Escherichia coli (strain …; purified YjeE enzyme, qHTS inhibition assay; Potency, µM; hit rate 0.05% among 71,000; AID 605, 2007
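Purified YjeE (10 uM) with BODIPY Texas Red-labeled ADP probe (2 uM); compounds pin-transferred, 15 min at room temperature. Binding inhibition read as decreased fluorescence polarization; ADP titration as control.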
HEK293 cAMP cs = qHTS Assay for Agonists of the Thyroid Stimulating Hormone Receptor: Activators of Intracellular cAMP Concentrations in Parental HEK 293 | Potency, µM (highest dose often 57.1 µM), for the others: at the highest dose activation, usual class: activators | parental HEK293 CNG cAMP sensor, membrane potential fluorescence | hit rate 2.5% among 73,000; note: potency is the fitted concentration of half-maximal effect; % of control where 0% means no effect; nearly all actives have a fitted effect of over 55% in size
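Parental HEK 293 cells stably expressing a cAMP-gated CNG channel were loaded with membrane potential dye containing 100 uM RO 20-1724 for 60 min. Compound added for 30 min; depolarization read as fluorescence intensity at 590 nm.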
The depositor's hits bear a star; i = inactive; u = inconclusive; x = no result shown; [ ] = another dose, or the depositor's remark. Unless noted, calls come from the whole dose curve; as a rule, active = well fitted curve in the direction sought with a large enough effect; inconclusive = small, poorly fitted or top-dose-only effect, or another doubt; inactive = no such curve, though single readings can be large; an effect the other way counts as inactive or inconclusive.

SMILES	TSHR agonist	BRCT PPI green	BRCT inh red	Hsp90 Hop PPI	TsaE inh	HEK293 cAMP cs
CCOC(=O)c1oc2ccc(S(=O)(=O)N3CCC(C)CC3)cc2c1C	u	-2.1%	-0.5%	-1.6%	i	25.1µM*
CCCC[C@@H]1C[C@H]1C(NC(=O)c1ccco1)c1ccccc1 (some centres not stated)	u	0.3%	0.7%	10.2%	i	15.8µM*
C=CC(=O)OCCCCCCOC(=O)C=C	u	-1.0%	-1.0%	-0.6%	i	17.5%
Cn1c(=O)c(-c2cc(F)cc(F)c2)nc2cnc(N3CCOCC3)nc21	2.7%	-0.9%	-0.7%	-2.0%	i	6.5%
COC(=O)c1[nH]c2ccc(Cl)cc2c1NC(=O)CN1CCC(C(N)=O)CC1	u	-1.3%	1.1%	2.6%	i	15.8µM*
Nn1c(SCC(=O)NC2CCCc3ccccc32)nnc1-c1cccs1 (configuration not stated)	u	-0.5%	-1.1%	-0.9%	i	0.199µM*
Cc1occc1-c1nnc(SCC(=O)Nc2ccccc2)n1Cc1ccccc1	u	-0.1%	0.5%	-1.8%	i	u
CC(C)C[C@@H](CC(=O)N[C@@H](CCC(=O)O)CC(=O)O)NC(=O)[C@@H]1CNCC[C@H]1NC(=O)C[C@@H](NC(=O)C[C@H](Cc1c[nH]c2ccccc12)NC(=O)[C@@H]1CNCC[C@H]1N)C(C)C	10.3%	x	x	-7.9%	i	8.9%
Fc1ccc(C(c2nnnn2Cc2ccccc2)N2CCSCC2)cc1 (configuration not stated)	u	-1.1%	-0.6%	3.3%	i	12.6µM*
CSc1nnc2c3cc(F)ccc3n(Cc3ccccc3)c2n1	22.1%	0.3%	-1.2%	-4.5%	i	29.2%
Oc1cccc2ccc(SSc3ccc4cccc(O)c4n3)nc12	3.8%[11.4 µM]	-1.9%[15.4 µM]	1.3%[15.4 µM]	-4.4%[11 µM]	i	5.2%[11.4 µM]
Cc1oc(-c2ccc(Cl)cc2)cc1-c1nn2c(-c3ccoc3C)nnc2s1	u	-2.1%	-4.1%	u	i	31.6µM*
O=P(O)(O)C(O)C(F)(F)C(F)(F)C(F)(F)C(F)F (configuration not stated)	u	-1.2%	-2.3%	0.2%	i	3.98µM*
N#Cc1cccc(-c2ccc3ncnc(NCc4ccccc4)c3c2)c1	u	0.2%	11.1%	-4.7%	i	u
COc1cccc2c1C(=O)c1c(O)c3c(c(O)c1C2=O)C[C@@](O)(C(=O)CO)C[C@@H]3O[C@H]1C[C@H](N)[C@H](O)[C@H](C)O1	0.1%	9.7%	10µM*	x	x	0.1%
CCCCC=O	u	-1.2%	-3.0%	-0.9%	i	-30.1%
CCOC(=O)CSc1cccc2cccnc12	-1.4%	0.7%	-0.7%	15.8µM*	i	1.8%
CN(C)C1CCN(C(=O)c2ccc(-n3c(=O)c(=O)[nH]c4ccccc43)cc2)C1 (configuration not stated)	-4.7%	-1.4%	-0.9%	x	x	-10.8%
N#Cc1ccccc1NC(=O)c1ccc(-c2ccccc2Cl)o1	u	-1.9%	-3.9%	2.1%	i	25.1µM*
COc1cccc(-c2nc(NCc3ccccc3)c3ccccc3n2)c1	u	0.4%	-0.1%	-6.8%	i	31.6µM*
CC(=O)OCC1OC(C#CCC2CCCCC2)C=CC1OC(C)=O (configuration not stated)	1.1%[11.4 µM]	-1.9%[15.4 µM]	0.3%[15.4 µM]	x	x	8.4%[11.4 µM]
Fc1ccc(-c2nnc3sc(C4COc5ccccc5O4)nn23)cc1 (configuration not stated)	u	3.9%	-1.0%	-1.2%	i	25.1µM*
Nc1nonc1-c1noc(N2CCCCC2)n1	u	-3.2%	0.2%	-0.5%	i	10µM*
COCCn1c(COC)nc2ccccc21	0.0%	-1.3%	1.3%	-4.6%	i	4.2%
CCN(CC)c1nc2cc(OC)ccc2cc1C#N	9.2%	1.8%	-0.8%	25.1µM*	i	14.8%
C/C(=N/O)c1ccc2cc(Br)c3ccccc3c2c1	-0.8%[11.4 µM]	1.0%[15.4 µM]	-3.6%[15.4 µM]	6.7%[11 µM]	i	-1.8%[11.4 µM]
